Assay outcomes: PubChem BioAssay, University of Pittsburgh Molecular Library Screening Center
This excerpt belongs to a sample that is enriched for hits.
HIV RNase H inh-1 = inhibitors of HIV-1 reverse transcriptase RNase H; 1.9% of 65,000 active; AID 565; RT-RNase H RNA/DNA duplex cleavage, fluorescence; inhibition, % at 10 µM; P04585; in the data active = inhibition above about 50%
HIV RNase H inh-2 = confirmation of HIV-1 reverse transcriptase RNase H inhibitors; shares compounds with HIV RNase H inh-1; Recombinant RT RNase H, fluorescent RNA/DNA duplex cleavage; inhibition, % at 10 µM; 39% of 1,000 active; AID 651; in the data active = inhibition above about 48%; inconclusive = no clear call, values can overlap the other calls
The depositor's hits bear a star; ? = inconclusive.

SMILES	HIV RNase H inh-1	others
C=CCOc1ccc(/C(O)=C2/C(=O)C(=O)N(CCCn3ccnc3)C2c2cccs2)cc1 (stereo not drawn)	2
CCOc1ccc(NS(=O)(=O)c2cc(Cl)ccc2OC)cc1	-1
Cc1nc(-c2cccc(S(=O)(=O)N3CCOCC3)c2)cs1	78*	HIV RNase H inh-2=58*
Cc1nn(CCC#N)c2c1P(=S)(N1CCCC1)OC(c1ccc(F)cc1)=N2 (stereo not drawn)	91*	HIV RNase H inh-2=72*
COc1ccc(NC(=O)C2CCCN2c2ccc(OC)c(OC)c2)cc1OC (stereo not drawn)	-2
Cc1cccc2sc(NC(=O)C3CCCO3)nc12 (stereo not drawn)	-15
Cc1cc(NC(=O)CSc2nnc(-c3ccncc3)n2N)ccc1Br	52*	HIV RNase H inh-2=5
Cc1nc2ccc(C(C(F)(F)F)(C(F)(F)F)C(F)(F)F)cc2[nH]1	-17
Nc1ccc(-c2nc3ccc(-c4nc5ccccc5o4)cc3[nH]2)cc1	73*	HIV RNase H inh-2=40
Cc1cc(=O)[nH]c(/N=C(/NC(=O)c2ccccc2)Nc2ccc3c(c2)OCCO3)n1	48
O=C(Nc1ccc(OC(F)(F)F)cc1)C1CCCN(S(=O)(=O)c2cccnc2)C1 (stereo not drawn)	-21
Clc1ccc(OCc2nn3c(C4CCCCC4)nnc3s2)cc1	-14
CCOc1cc2[nH]c(=O)n(CCCCC(=O)NC3CCCCCC3)c(=O)c2cc1OCC	-5
COc1ccccc1-c1nnc(SCC(=O)OC(C)C)o1	-13
CN(C)CCCN1C(=O)C(=O)/C(=C(/O)c2ccc(S(=O)(=O)N(C)C)cc2)C1c1ccncc1 (stereo not drawn)	-2
COc1ccc(N2CSC3=C(C#N)C(c4ccc(OC)c(OC)c4)CC(=O)N3C2)c(OC)c1 (stereo not drawn)	82*	HIV RNase H inh-2=67*
Nc1c(Br)cc(Br)c(N2CCCC2=O)c1Br	-2
CC/C(=N\O)c1ccc(OC)c(OC)c1	-6
Cn1c(=O)c2c(nc(Oc3ccccn3)n2C)n(C)c1=O	-7
COc1cc(OC)c(-c2nn3c(-c4ccco4)nnc3s2)cc1OC	-18
CCOc1ccc(CCNS(=O)(=O)c2cnc[nH]2)cc1OCC	-21
CSC1=NCCN1C(=O)c1ccc(S(=O)(=O)N(C)C)cc1	-11
c1ccc2c(c1)ncn2Cc1nnc2sc(-c3ccc4c(c3)OCO4)nn12	69*	HIV RNase H inh-2=61*
COC(=O)Nc1nnc(-c2ccncc2)s1	67*	HIV RNase H inh-2=?
Cc1ccc(Oc2ccc(NC(=O)c3ccco3)cc2)cc1	-1
SMILES	HIV RNase H inh-1	others
CCOC(=O)Cn1c(C)c(C#N)c2ccccc21	-12
O=C(Nc1ccccc1C(=O)N1CCCC1)c1cccc(S(=O)(=O)N2CCCCCC2)c1	-5
CCC1CCCCN1S(=O)(=O)c1ccc(C(=O)Nc2nnc(-c3cccs3)o2)cc1 (stereo not drawn)	32
O=C(CSc1nnc(-c2ccncc2)n1-c1ccc(Cl)cc1)N1CCOCC1	-15
COc1ccc(CCNC(=O)c2ccc(NS(=O)(=O)c3c(C)noc3C)cc2)cc1OC	-15
CCOc1cc2[nH]c(=O)n(CC3CCC(C(=O)NCCC(C)C)CC3)c(=O)c2cc1OCC (stereo not drawn)	68*	HIV RNase H inh-2=?
Cc1ccc(CNc2ccc(O)cc2)cc1	57*	HIV RNase H inh-2=3
CCOC(=O)CCc1c(C)nc(SCCN2CCCC2)c(C#N)c1C	4
Cc1cc(CN2CCOCC2)c(O)c(C2(C)CCCCC2)c1	1
Oc1ccc2ccccc2c1/C=N/n1cnnc1	-9
Cc1ccc(S(=O)(=O)Nc2nonc2C)cc1	-1
CCOCCn1c(SC)nc2c1c(=O)[nH]c(=O)n2C	59*	HIV RNase H inh-2=-4
COc1ccccc1NC(=O)c1cc2ccccc2o/c1=N\O	89*	HIV RNase H inh-2=-4
CCCSc1nc2c(c(=O)[nH]c(=O)n2C)n1Cc1ccc(C)cc1	5
O=c1c2cnn(-c3ccc(F)cc3)c2ncn1Cc1ccccn1	-7
CCSc1nc2c(c(=O)[nH]c(=O)n2C)n1CC(O)COc1ccccc1C (stereo not drawn)	76*	HIV RNase H inh-2=37
COc1ccc(C(=O)CSc2nn3c(=O)c(C(C)(C)C)nnc3s2)cc1	-5
COCC(C)n1c(C)cc(C(=O)COC(=O)c2ccc3ncsc3c2)c1C (stereo not drawn)	-25
COc1ccc(-c2ccc(SCC(=O)N3CCOCC3)nn2)cc1OC	0
Brc1cccc(C2CC(c3ccccc3)n3nnnc3N2)c1 (stereo not drawn)	-30
Cc1[nH]nc2nc3c(c(OC(=O)c4ccccc4)c12)c(=O)n(C)c(=O)n3C	-8
CC(C)(C)c1nnc2sc(SCC(=O)c3ccccc3)nn2c1=O	-3
COc1ccc(Br)cc1C1NC(=O)c2c(sc3c2CCN(C)C3)N1 (stereo not drawn)	-2
CNC(=O)c1c(C)nc(SCC(=O)NCc2ccc(OC)cc2)c(C#N)c1-c1ccco1	-1
O/N=C1\CCCc2oc3c(c21)CCCC3	-4
SMILES	HIV RNase H inh-1	others
COc1ccc(C2OC(=O)CC2C(=O)NC2CCCCCC2)cc1OC (stereo not drawn)	-6
CCCNC(=O)C1CCN(S(=O)(=O)c2ccc(Br)cc2)CC1	-3
Cc1ccccc1C(=O)c1ccc2c(c1)n(C)c(=O)n2C	-9
O=C1c2ccccc2S(=O)(=O)N1CC(O)Cn1ccc2ccccc21 (stereo not drawn)	-7
COCCNC(=O)C1CCN(S(=O)(=O)c2ccccc2)CC1	1
CCOC(=O)C1=CN(C)C=C(C(=O)OCC)C1c1ccsc1	47
Oc1ccc(C(=S)N2CCCCC2)cc1Cl	-2
O=P(O)(c1ccc(Cl)cc1)c1ccc(Cl)cc1	-3
CCCCn1ccnc1C(=O)c1ccc(S(=O)(=O)N(CCOC)CCOC)cc1	-15
O=C1CC(c2ccc3c(c2)OCO3)CN1 (stereo not drawn)	-2
N#CC1=C2SCC(O)(c3ccccc3)N2C(=O)CC1c1ccccc1 (stereo not drawn)	-12
COc1cc2[nH]c(=O)n(CCC(=O)N3CCN(c4cccc(C)c4C)CC3)c(=O)c2cc1OC	61*	HIV RNase H inh-2=46
CCC(=O)N[C@@H]1CC(C(C)(C)NC(=O)CC)CC=C1C (stereo partly drawn)	2
O=C(CCCCCn1c(=S)[nH]c2cc3c(cc2c1=O)OCO3)N1CCN(C(=O)c2ccco2)CC1	10
Cc1cc(NC(=O)CSc2nc(C(C)C)nc3sc(C)c(C)c23)no1	-2
O=c1c2sc3nc(N4CCOCC4)c4c(c3c2ncn1Cc1ccco1)CCCC4	6
CCC(=O)Oc1ccc(-c2nc(-c3cccnc3)no2)cc1	-4
O=C(Nc1cc(N2CCOCC2)ncn1)Nc1cccc2ccccc12	-2
Cc1cc(C)c(NC(=O)C2CSCCS2)c(C)c1 (stereo not drawn)	-2
O=C(CCc1c[nH]c2ccccc12)NCC1CCCO1 (stereo not drawn)	-7
Cc1ccccc1Cn1c(=O)n(Cc2ccco2)c(=O)c2ccccc21	10
CCC1Oc2ccc(C)cc2N(CC(=O)N(Cc2ccc3c(c2)OCO3)CC2CCCO2)C1=O (stereo not drawn)	-4
CCN(CC)c1ccc(C=Nc2ccc(C#N)cc2)c(O)c1	-17
CCCCN(CC)S(=O)(=O)c1ccc(C(=O)Nc2nnc(-c3cccs3)o2)cc1	74*	HIV RNase H inh-2=?
O=c1[nH]c2cc3c(cc2cc1C(c1nnnn1C1CCCCC1)N1CCSCC1)OCCO3 (stereo not drawn)	-5
CCn1c(SCC(=O)Nc2nccs2)nnc1-c1ccc(S(=O)(=O)N2CCCCC2)cc1	-9
COc1ccc(Cn2nnnc2C(c2cc3cccc(C)c3[nH]c2=O)N2CCOCC2)cc1 (stereo not drawn)	54*	HIV RNase H inh-2=4
